Measured values taken from PubChem BioAssay (NCATS).

Each molecule was assayed against Glucocorticoid receptor (Homo sapiens) (UniProt P04150) (assay: GR-GFP Redistribution (AID 450)). Conditions: U2OS GR-GFP nuclear translocation, laser cytometry, 2 h; series mostly up to 20.6 µM;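 active means compounds whose dose series gives a full or clear partial fitted curve of increased nuclear translocation; inconclusive means weak partial curve or effect only at the top dose; inactive means no dose-dependent translocation response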.
Sequence of Glucocorticoid receptor (Homo sapiens) (P04150 whole entry, looked up): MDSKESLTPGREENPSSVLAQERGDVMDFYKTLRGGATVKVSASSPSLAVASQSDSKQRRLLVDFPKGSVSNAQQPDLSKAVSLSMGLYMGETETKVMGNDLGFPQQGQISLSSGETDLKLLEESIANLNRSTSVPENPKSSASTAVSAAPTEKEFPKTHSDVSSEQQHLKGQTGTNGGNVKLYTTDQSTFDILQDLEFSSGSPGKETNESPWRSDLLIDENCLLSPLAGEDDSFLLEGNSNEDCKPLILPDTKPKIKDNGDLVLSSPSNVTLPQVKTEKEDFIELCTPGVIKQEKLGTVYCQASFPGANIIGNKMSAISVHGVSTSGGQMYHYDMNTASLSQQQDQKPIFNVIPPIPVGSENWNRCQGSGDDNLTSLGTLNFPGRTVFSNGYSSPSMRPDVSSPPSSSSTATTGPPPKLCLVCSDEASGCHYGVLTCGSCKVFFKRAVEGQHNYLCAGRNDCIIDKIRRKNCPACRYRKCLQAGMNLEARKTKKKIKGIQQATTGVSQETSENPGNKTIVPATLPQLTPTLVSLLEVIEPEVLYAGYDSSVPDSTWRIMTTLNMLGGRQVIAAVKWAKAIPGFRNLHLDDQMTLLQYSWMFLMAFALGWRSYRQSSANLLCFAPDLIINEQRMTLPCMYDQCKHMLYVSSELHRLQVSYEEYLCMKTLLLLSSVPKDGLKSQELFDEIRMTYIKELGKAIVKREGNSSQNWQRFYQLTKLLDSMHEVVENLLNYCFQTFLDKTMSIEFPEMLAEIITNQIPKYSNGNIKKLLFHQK
Potency means the concentration at half of the fitted maximal effect.

Potency, inactive:
COc1cccc(CNc2ncc(Br)cc2Br)c1O > 20.6 µM
C=CCOn1c(=O)c(-c2cc3ccccc3o2)[n+]([O-])c2ccccc21 > 20.6 µM
Cc1ccc(S(=O)(=O)N2CCN(c3nc(C)c4c(c3C#N)CC(C)(C)OC4)CC2)cc1 > 20.6 µM
CC1(C)Cc2c(C#N)c(N3CCOCC3)nc(-c3ccccc3)c2CO1 > 20.6 µM
Cc1nc2c(c(=O)n1CC1CCCO1)c1nc3ccccc3nc1n2Cc1ccc2c(c1)OCO2 (stereo not drawn) > 20.6 µM
CCOC(=O)c1c(CN2CCN(C)CC2)n(C)c2cc(Br)c(OC)cc12 > 20.6 µM
CCCSc1nc(N2CCCC2)c2c(c1C#N)CC(C)(C)OC2 > 20.6 µM
CCOC(=O)c1ccc(N=CC2=C(O)CC(c3ccco3)CC2=O)cc1 (stereo not drawn) > 20.6 µM
CCCCCSc1nc(N2CCOCC2)c2c(c1C#N)CC(C)(C)OC2 > 20.6 µM
CC(C)Sc1nnc2n(CCc3ccccc3)c(=O)c3c4c(sc3n12)COC(C)(C)C4 > 20.6 µM
CCCCNC(=O)C(C#N)c1nc2ccccc2nc1N1CCN(Cc2ccc3c(c2)OCO3)CC1 (stereo not drawn) > 20.6 µM
CCCOc1cc(CN2CCCCC2)cc(C(C)=O)c1 > 20.6 µM
COc1ccc(CCNc2oc(COc3ccccc3)nc2C#N)cc1 > 20.6 µM
CCCCNC(=O)N(C)c1nncnc1C(=O)NC > 20.6 µM
C=CCn1c(=O)c(C(=O)NCCN(CC)CC)c(O)c2ccccc21 > 20.6 µM
OCCNc1nc(-c2ccccc2)c2ccccc2n1 > 20.6 µM
CCOC(=O)c1[nH]c2ccc(F)cc2c1NC(=O)CCN1CCSCC1 > 20.6 µM
Nc1c(C(=O)NCC2CCCO2)c2nc3ccccc3nc2n1/N=C/c1ccncc1 (stereo not drawn) > 20.6 µM
CCN(CC)Cc1cc(C(C)=O)ccc1OCC(C)C > 20.6 µM
COc1ccc(C2NC(=O)NC(O)(C(F)(F)F)C2C(=O)c2ccc(F)cc2)cc1 (stereo not drawn) > 20.6 µM
O=C(NCc1cccnc1)/C(=N\O)c1ccccc1 > 20.6 µM
CC(C)Cc1nc(N2CCN(C(=O)Cc3ccccc3)CC2)c(C#N)c2c1COC(C)(C)C2 > 20.6 µM
CCOC(=O)c1[nH]c2ccc(OC)cc2c1NC(=O)CCN1CCc2ccccc2C1 > 20.6 µM
